Source: the supplement of paper PMC9262897, “Low-cost anti-mycobacterial drug discovery using engineered E. coli” (Nature Communications, 2022)
Structures can show the parent of a compound that is named as a salt. ± gives the standard deviation of the averaged measurements.

Key:
Experiment in all cases: growth (OD600 after 10 h); higher = more growth (less inhibition)
[1] = test system: E. coli TESEC Alr+ wild-type control; settings: compound 0.1 mM; raw OD600 reference: median of DMSO wells 0.241, cell-free background 0.041
Experimental: (§1)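 TESEC Mtb Alr E. coli, or the Alr+ wild-type control, in 384-well plates with Prestwick library compounds at 0.1 mM and 1% DMSO, across arabinose induction levels of 1E3 to 1E7 nM. Growth is read as OD600 after 10 h at 37 °C in triplicate biological replicates.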

E. coli TESEC Mtb Alr [2] = settings: compound 0.1 mM
Experimental: as §1

E. coli TESEC Mtb Asd = settings: compound 0.1 mM
Experimental: (§2)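 TESEC E. coli strains in which the native enzyme is deleted and replaced by arabinose-inducible Mtb Asd, DapB, CysH or TrpD, each grown in its selective medium. Strains were screened against the Prestwick library at 0.1 mM and 1% DMSO in 384-well format at low and high arabinose induction. Growth is read as OD600 after 10 h in triplicate.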

E. coli TESEC Mtb DapB = settings: compound 0.1 mM
Experimental: as §2

[3] = test system: E. coli TESEC Alr+ wild-type control; settings: compound 0.1 mM; raw OD600 reference: median of DMSO wells 0.49, cell-free background 0.052
Experimental: (§3)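 TESEC Mtb Alr E. coli (ΔaraC ΔtolC ΔentC Δalr ΔdadX, arabinose-inducible Mtb Alr) or the Alr+ wild-type control strain, grown in defined M9-fructose medium without D-alanine in 96-well plates with Prestwick library compounds at 0.1 mM and 1% DMSO. Low Alr induction is 0.1 µM arabinose and high induction is 10 mM arabinose.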

E. coli TESEC Mtb Alr [4] = settings: compound 0.1 mM; remark: listed apart in the source
Experimental: as §3

[5] = arabinose 1000 nM, raw OD600 reference: median of DMSO wells 0.294, cell-free background 0.041
[6] = arabinose 10000 nM, raw OD600 reference: median of DMSO wells 0.264, cell-free background 0.041
[7] = arabinose 100000 nM, raw OD600 reference: median of DMSO wells 0.201, cell-free background 0.041
[8] = arabinose 1000000 nM, raw OD600 reference: median of DMSO wells 0.193, cell-free background 0.041
[9] = arabinose 10000000 nM, raw OD600 reference: median of DMSO wells 0.146, cell-free background 0.041
[10] = arabinose induction (level): High, raw OD600 reference: median of DMSO wells 0.331, cell-free background 0.041
[11] = arabinose induction (level): Low, raw OD600 reference: median of DMSO wells 0.417, cell-free background 0.041
[12] = arabinose induction (level): High, raw OD600 reference: median of DMSO wells […], cell-free background 0.041
[13] = arabinose induction (level): Low, raw OD600 reference: median of DMSO wells 0.227, cell-free background 0.041
[14] = arabinose 100 nM, raw OD600 reference: median of DMSO wells 0.413, cell-free background 0.052
[15] = arabinose 10000000 nM, raw OD600 reference: median of DMSO wells […], cell-free background 0.052

| SMILES | growth [1] | growth (E. coli TESEC Mtb Alr [2]; [5]) | growth (E. coli TESEC Mtb Alr [2]; [6]) | growth (E. coli TESEC Mtb Alr [2]; [7]) | growth (E. coli TESEC Mtb Alr [2]; [8]) | growth (E. coli TESEC Mtb Alr [2]; [9]) | growth (E. coli TESEC Mtb Asd; [10]) | growth (E. coli TESEC Mtb Asd; [11]) | growth (E. coli TESEC Mtb DapB; [12]) | growth (E. coli TESEC Mtb DapB; [13]) | growth [3] | growth (E. coli TESEC Mtb Alr [4]; [14]) | growth (E. coli TESEC Mtb Alr [4]; [15]) |
| --- | --- | --- | --- | --- | --- | --- | --- | --- | --- | --- | --- | --- | --- |
| CCCCc1nc(Cl)c(CO)n1Cc1ccc(-c2ccccc2-c2nnn[nH]2)cc1 [Losartan] | 0.204 ± 0.0085 | 0.281 ± 0.015 | 0.258 ± 0.0039 | 0.209 ± 0.026 | 0.161 ± 0.0058 | 0.1297 ± 0.0011 | 0.23 ± 0.017 | 0.409 ± 0.0075 | 0.195 ± 0.015 | 0.228 ± 0.018 | 0.495 ± 0.071 | 0.4187 ± 0.0032 | 0.279 ± 0.0092 |
| NS(=O)(=O)Cc1noc2ccccc12 [Zonisamide] | 0.252 ± 0.013 | 0.301 ± 0.012 | 0.2543 ± 0.0014 | 0.203 ± 0.0022 | 0.19 ± 0.0041 | 0.139 ± 0.0077 | 0.296 ± 0.019 | 0.389 ± 0.02 | 0.201 ± 0.0092 | 0.234 ± 0.012 | 0.453 ± 0.018 | 0.406 ± 0.0079 | 0.353 ± 0.018 |
| COC1=C(OC)C(=O)C(CCCCCCCCCCO)=C(C)C1=O [Idebenone] | 0.0426 ± 0.0005 | 0.0428 ± 0.0023 | 0.0413 ± 0.00026 | 0.0466 ± 0.0041 | 0.04233 ± 0.0004 | 0.0482 ± 0.0015 | 0.0516 ± 0.0016 | 0.0501 ± 0.0007 | 0.0884 ± 0.057 | 0.066 ± 0.0091 | 0.0491 ± 0.0001 | 0.139 ± 0.087 | 0.0513 ± 0.001 |
| Cn1c(=O)c2nc[nH]c2n(C)c1=O [Theophylline monohydrate] | 0.263 ± 0.0048 | 0.328 ± 0.018 | 0.283 ± 0.013 | 0.21 ± 0.027 | 0.189 ± 0.0034 | 0.158 ± 0.0078 | 0.4904 ± 0.0049 | 0.455 ± 0.0057 | 0.197 ± 0.014 | 0.241 ± 0.044 | 0.461 ± 0.014 | 0.406 ± 0.016 | 0.338 ± 0.01 |
| CCCN(CCC)CCc1cccc2c1CC(=O)N2 [Ropinirole HCl] | 0.239 ± 0.0025 | 0.301 ± 0.0083 | 0.251 ± 0.0073 | 0.195 ± 0.025 | 0.18 ± 0.009 | 0.146 ± 0.0056 | 0.379 ± 0.066 | 0.441 ± 0.035 | 0.198 ± 0.013 | 0.211 ± 0.025 | 0.443 ± 0.028 | 0.408 ± 0.01 | 0.366 ± 0.0066 |
| CC(CN(C)C)CN1c2ccccc2CCc2ccccc21 (stereo unspecified) [Trimipramine maleate salt] | 0.167 ± 0.0021 | 0.204 ± 0.012 | 0.3 ± 0.0057 | 0.184 ± 0.013 | 0.15 ± 0.0042 | 0.156 ± 0.0021 | 0.141 ± 0.019 | 0.267 ± 0.046 | 0.195 ± 0.035 | 0.219 ± 0.027 | 0.4285 ± 0.0016 | 0.395 ± 0.0065 | 0.337 ± 0.0056 |
| COc1cc2nc(N3CCN(C(=O)C4CCCO4)CC3)nc(N)c2cc1OC (stereo unspecified) [Terazosin hydrochloride] | 0.208 ± 0.008 | 0.292 ± 0.0061 | 0.2762 ± 0.00084 | 0.139 ± 0.0052 | 0.138 ± 0.0066 | 0.144 ± 0.0038 | 0.215 ± 0.012 | 0.431 ± 0.0086 | 0.222 ± 0.02 | 0.219 ± 0.012 | 0.443 ± 0.035 | 0.407 ± 0.01 | 0.259 ± 0.019 |
| CCCCOc1ccc(OCCCN2CCOCC2)cc1 [Pramoxine hydrochloride] | 0.199 ± 0.0084 | 0.268 ± 0.018 | 0.263 ± 0.011 | 0.195 ± 0.013 | 0.146 ± 0.0024 | 0.163 ± 0.0035 | 0.362 ± 0.03 | 0.403 ± 0.022 | 0.183 ± 0.014 | 0.226 ± 0.0093 | 0.425 ± 0.028 | 0.408 ± 0.0076 | 0.332 ± 0.011 |
| Cn1nnc2c(C(N)=O)ncn2c1=O [Temozolomide] | 0.241 ± 0.006 | 0.289 ± 0.0045 | 0.248 ± 0.0082 | 0.208 ± 0.018 | 0.163 ± 0.0073 | 0.134 ± 0.0048 | 0.225 ± 0.0049 | 0.305 ± 0.022 | 0.194 ± 0.02 | 0.211 ± 0.0067 | 0.539 ± 0.076 | 0.423 ± 0.011 | 0.35 ± 0.01 |
| Oc1ccc(OCc2ccccc2)cc1 [Monobenzone] | 0.176 ± 0.0053 | 0.213 ± 0.017 | 0.249 ± 0.011 | 0.169 ± 0.004 | 0.134 ± 0.0036 | 0.161 ± 0.0038 | 0.314 ± 0.099 | 0.325 ± 0.025 | 0.2 ± 0.0057 | 0.21 ± 0.017 | 0.477 ± 0.012 | 0.395 ± 0.019 | 0.304 ± 0.018 |
| Cc1onc(-c2ccccc2)c1C(=O)N[C@@H]1C(=O)N2[C@@H]1SC(C)(C)[C@@H]2C(=O)O [Oxacillin sodium] | 0.246 ± 0.017 | 0.298 ± 0.017 | 0.249 ± 0.012 | 0.198 ± 0.015 | 0.187 ± 0.0051 | 0.14 ± 0.0038 | 0.468 ± 0.036 | 0.477 ± 0.0063 | 0.192 ± 0.0086 | 0.243 ± 0.046 | 0.492 ± 0.054 | 0.421 ± 0.0073 | 0.362 ± 0.0089 |
| COc1c(N2CCNC(C)C2)c(F)cc2c(=O)c(C(=O)O)cn(C3CC3)c12 (stereo unspecified) [Gatifloxacin] | 0.0447 ± 0.0053 | 0.0402 ± 0.00046 | 0.0396 ± 0.0002 | 0.04067 ± 0.00032 | 0.03983 ± 0.00029 | 0.0409 ± 0.00055 | 0.0508 ± 0.0018 | 0.0482 ± 0.0013 | 0.04873 ± 0.00025 | 0.04953 ± 0.00047 | 0.05293 ± 0.00023 | 0.0533 ± 0.00079 | 0.0521 ± 0.0016 |
| Cc1cc(-n2c(=O)[nH]c(=O)n(C)c2=O)ccc1Oc1ccc(SC(F)(F)F)cc1 [Toltrazuril] | 0.0494 ± 0.013 | 0.0602 ± 0.032 | 0.0431 ± 0.006 | 0.0449 ± 0.0059 | 0.0576 ± 0.031 | 0.0455 ± 0.0035 | 0.0752 ± 0.012 | 0.203 ± 0.057 | 0.227 ± 0.017 | 0.254 ± 0.016 | 0.137 ± 0.043 | 0.0828 ± 0.028 | 0.0543 ± 0.0016 |
| CN(C)c1ccc(O)c2c1C[C@H]1C[C@H]3[C@H](N(C)C)C(=O)C(C(N)=O)=C(O)[C@@]3(O)C(=O)C1=C2O [Minocycline hydrochloride] | 0.0402 ± 0.00064 | 0.0422 ± 0.00083 | 0.0402 ± 0.00026 | 0.0426 ± 0.00055 | 0.0397 ± 0.00075 | 0.0426 ± 0.00067 | 0.06847 ± 0.00055 | 0.0692 ± 0.0029 | 0.0606 ± 0.01 | 0.0519 ± 0.0019 | 0.0527 ± 0.00085 | 0.0623 ± 0.0026 | 0.0637 ± 0.0055 |
| CCN(CC)CCOCCOC(=O)C1(c2ccccc2)CCCC1 [Carbetapentane citrate] | 0.203 ± 0.0053 | 0.275 ± 0.015 | 0.249 ± 0.0094 | 0.191 ± 0.03 | 0.133 ± 0.004 | 0.161 ± 0.0033 | 0.153 ± 0.017 | 0.294 ± 0.064 | 0.185 ± 0.021 | 0.199 ± 0.011 | 0.539 ± 0.035 | 0.41 ± 0.0084 | 0.288 ± 0.012 |
| O=C(c1ccc(F)cc1)C1CCN(CCn2c(=O)[nH]c3ccccc3c2=O)CC1 [Ketanserin tartrate hydrate] | 0.183 ± 0.0037 | 0.251 ± 0.0083 | 0.27 ± 0.0047 | 0.221 ± 0.033 | 0.132 ± 0.0046 | 0.17 ± 0.0079 | 0.243 ± 0.075 | 0.393 ± 0.039 | 0.203 ± 0.02 | 0.251 ± 0.056 | 0.491 ± 0.043 | 0.407 ± 0.011 | 0.2801 ± 0.002 |
| S=c1[nH]cnc2nc[nH]c12 [Mercaptopurine] | 0.062 ± 0.002 | 0.0619 ± 0.0038 | 0.0528 ± 0.0011 | 0.0694 ± 0.0044 | 0.0545 ± 0.0019 | 0.0747 ± 0.0012 | 0.176 ± 0.021 | 0.167 ± 0.01 | 0.202 ± 0.01 | 0.211 ± 0.004 | 0.234 ± 0.018 | 0.334 ± 0.017 | 0.113 ± 0.01 |
